Data reported in ChEMBL document CHEMBL3988442, “University of Dundee, Small-Polar-MMV Screening Library” (2021).
For some of these results: Results with a measured potency or affinity are listed apart.

Tests used:
Parameters in all cases: scale not given: direction of the effect not stated beside the values
[1] = target: Protein translocase subunit SecA (Escherichia coli (strain K12)) (UniProt P10408); assay: Assay to Identify E. coli SecA ATPase Inhibitors; type: functional; conditions: 30 µM
Sequence of Protein translocase subunit SecA (Escherichia coli (strain K12)) (P10408 whole entry): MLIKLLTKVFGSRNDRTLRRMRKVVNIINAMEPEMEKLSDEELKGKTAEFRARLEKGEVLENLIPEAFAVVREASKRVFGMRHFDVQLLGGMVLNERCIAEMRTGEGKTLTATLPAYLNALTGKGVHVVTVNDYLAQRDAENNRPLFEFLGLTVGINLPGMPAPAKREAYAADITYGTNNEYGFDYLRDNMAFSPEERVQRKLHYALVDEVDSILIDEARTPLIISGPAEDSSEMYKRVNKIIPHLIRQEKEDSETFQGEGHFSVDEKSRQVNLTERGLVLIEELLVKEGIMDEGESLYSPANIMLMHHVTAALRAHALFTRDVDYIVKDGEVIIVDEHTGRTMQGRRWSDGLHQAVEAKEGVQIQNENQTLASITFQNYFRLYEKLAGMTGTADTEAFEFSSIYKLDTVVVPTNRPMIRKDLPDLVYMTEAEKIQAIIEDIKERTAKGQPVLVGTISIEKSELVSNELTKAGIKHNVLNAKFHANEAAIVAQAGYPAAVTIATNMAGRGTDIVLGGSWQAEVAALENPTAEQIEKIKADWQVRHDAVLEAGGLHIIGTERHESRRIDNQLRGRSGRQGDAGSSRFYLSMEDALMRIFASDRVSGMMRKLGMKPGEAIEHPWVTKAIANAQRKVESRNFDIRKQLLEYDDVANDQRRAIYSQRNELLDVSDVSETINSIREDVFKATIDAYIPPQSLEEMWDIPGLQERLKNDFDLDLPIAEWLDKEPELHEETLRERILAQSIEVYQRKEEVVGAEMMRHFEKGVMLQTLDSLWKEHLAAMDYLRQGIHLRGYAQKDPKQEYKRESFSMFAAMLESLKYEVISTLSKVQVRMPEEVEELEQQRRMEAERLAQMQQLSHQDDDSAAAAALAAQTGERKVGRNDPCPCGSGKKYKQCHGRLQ

[2] = target: T1, Ubiquitin-activating enzyme e1, putative (Leishmania donovani (strain BPK282A1)) (UniProt E9BSI1); assay: Leishmania donovani Ubiquitin Activating Enzyme (LdE1); type: functional; conditions: 30 µM
T1 sequence (whole entry): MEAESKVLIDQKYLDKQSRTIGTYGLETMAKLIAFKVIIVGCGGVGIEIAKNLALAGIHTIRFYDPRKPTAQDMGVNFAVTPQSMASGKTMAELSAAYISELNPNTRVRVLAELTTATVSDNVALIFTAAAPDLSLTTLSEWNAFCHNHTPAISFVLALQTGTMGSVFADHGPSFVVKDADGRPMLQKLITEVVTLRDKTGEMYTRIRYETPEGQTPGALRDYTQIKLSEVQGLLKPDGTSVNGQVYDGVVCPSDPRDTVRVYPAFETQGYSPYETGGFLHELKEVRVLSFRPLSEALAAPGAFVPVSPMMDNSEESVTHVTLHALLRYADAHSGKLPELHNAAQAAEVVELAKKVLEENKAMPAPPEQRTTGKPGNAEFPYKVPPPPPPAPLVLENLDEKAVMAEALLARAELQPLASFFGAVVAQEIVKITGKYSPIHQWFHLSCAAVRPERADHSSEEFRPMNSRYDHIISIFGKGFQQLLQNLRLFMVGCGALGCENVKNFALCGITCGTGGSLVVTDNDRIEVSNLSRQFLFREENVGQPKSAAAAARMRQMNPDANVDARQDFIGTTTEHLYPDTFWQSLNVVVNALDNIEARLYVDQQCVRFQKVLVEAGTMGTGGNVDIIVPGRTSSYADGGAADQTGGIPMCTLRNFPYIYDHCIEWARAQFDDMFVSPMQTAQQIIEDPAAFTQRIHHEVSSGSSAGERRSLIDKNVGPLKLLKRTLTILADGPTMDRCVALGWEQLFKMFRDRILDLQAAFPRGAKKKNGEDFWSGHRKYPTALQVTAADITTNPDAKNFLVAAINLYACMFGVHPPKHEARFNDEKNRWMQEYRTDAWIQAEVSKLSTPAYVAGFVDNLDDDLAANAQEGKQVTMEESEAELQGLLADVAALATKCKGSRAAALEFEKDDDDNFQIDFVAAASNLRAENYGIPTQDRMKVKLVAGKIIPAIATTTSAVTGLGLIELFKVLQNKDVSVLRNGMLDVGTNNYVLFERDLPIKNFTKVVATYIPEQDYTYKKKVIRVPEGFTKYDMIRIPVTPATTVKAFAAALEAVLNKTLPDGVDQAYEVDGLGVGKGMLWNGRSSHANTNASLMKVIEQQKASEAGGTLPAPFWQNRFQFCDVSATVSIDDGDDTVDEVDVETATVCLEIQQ

[3] = target: T2, Aspartate--tRNA(Asp/Asn) ligase (Mycobacterium tuberculosis (strain ATCC 25618 / H37Rv)) (UniProt P9WFW3); assay: Assay for Asp RNA synthetase-1 from Mycobacterium tuberculosis; type: functional; conditions: 30 µM; note: in the data most compounds retested in dose-response had high values
T2 sequence (whole entry): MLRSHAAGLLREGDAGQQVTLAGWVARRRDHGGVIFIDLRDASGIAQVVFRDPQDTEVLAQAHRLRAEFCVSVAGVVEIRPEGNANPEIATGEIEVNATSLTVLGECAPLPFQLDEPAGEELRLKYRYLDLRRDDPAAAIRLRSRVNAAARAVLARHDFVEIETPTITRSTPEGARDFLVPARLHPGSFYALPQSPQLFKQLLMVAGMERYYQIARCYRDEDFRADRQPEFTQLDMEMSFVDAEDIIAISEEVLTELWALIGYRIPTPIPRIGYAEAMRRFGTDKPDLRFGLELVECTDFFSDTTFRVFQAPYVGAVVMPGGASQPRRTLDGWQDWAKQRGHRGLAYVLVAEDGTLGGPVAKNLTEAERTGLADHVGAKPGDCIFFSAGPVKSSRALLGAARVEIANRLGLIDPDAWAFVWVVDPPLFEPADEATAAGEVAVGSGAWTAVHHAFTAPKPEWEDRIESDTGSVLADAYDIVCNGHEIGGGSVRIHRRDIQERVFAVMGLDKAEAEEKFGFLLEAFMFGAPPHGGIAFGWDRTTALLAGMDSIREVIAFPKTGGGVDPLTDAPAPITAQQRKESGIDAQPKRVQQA

[4] = target: AMP-activated protein kinase, AMPK (Homo sapiens) (UniProt P54646+O43741+P54619+Q9UGJ0+Q9Y478+Q13131+Q9UGI9); assay: AMP-dependent Kinase enzyme assay. An in vitro enzyme assay that detects ADP turnover that is directly proportional to AMPK activity. This uses naive AMPK that is activated during the assay with MK-8722; type: functional; conditions: 30 µM
[5] = target: Sialic acid-binding Ig-like lectin 9 (Homo sapiens) (UniProt Q9Y336); assay: Hs-Siglec9 ALPHAscreen SOP 20170721; conditions: 10 µM
Sequence of Sialic acid-binding Ig-like lectin 9 (Homo sapiens) (Q9Y336 whole entry): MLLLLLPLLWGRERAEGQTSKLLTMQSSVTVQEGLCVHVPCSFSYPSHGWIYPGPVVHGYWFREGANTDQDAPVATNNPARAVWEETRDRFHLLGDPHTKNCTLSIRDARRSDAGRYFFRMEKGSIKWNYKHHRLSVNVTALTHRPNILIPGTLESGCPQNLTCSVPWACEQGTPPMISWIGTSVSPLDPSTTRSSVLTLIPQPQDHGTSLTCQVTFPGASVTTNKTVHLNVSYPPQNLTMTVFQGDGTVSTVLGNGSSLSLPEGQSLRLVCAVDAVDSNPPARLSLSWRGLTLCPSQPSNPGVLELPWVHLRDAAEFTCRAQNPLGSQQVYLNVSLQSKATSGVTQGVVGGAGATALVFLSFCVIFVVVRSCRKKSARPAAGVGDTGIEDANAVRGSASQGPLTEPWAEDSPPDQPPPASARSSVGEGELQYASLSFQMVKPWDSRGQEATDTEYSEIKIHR

[6] = test system: Trypanosoma cruzi; assay: Trypanosoma cruzi phosphomannomutase and mannose-1-phosphate guanylyltransferase assay; type: functional; conditions: 10 µM
[7] = target: T3, Arginase-2, mitochondrial (Homo sapiens) (UniProt P78540); assay: in vitro enzyme assay to detect the production of urea directly proportional to the activity of Arginase II; type: functional; conditions: 33.3 µM; note: in the data most compounds retested in dose-response had high values
T3 sequence (whole entry): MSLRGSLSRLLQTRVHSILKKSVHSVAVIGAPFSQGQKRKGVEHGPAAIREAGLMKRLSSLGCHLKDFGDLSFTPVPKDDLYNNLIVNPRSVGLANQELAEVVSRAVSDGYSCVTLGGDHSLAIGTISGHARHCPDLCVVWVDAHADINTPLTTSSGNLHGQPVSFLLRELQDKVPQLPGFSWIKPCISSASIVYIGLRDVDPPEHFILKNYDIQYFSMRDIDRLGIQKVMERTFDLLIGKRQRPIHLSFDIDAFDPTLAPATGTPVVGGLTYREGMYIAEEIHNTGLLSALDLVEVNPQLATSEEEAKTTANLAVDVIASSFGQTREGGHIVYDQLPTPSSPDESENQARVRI

[8] = target: T4, Proteasome subunit beta (Trypanosoma cruzi) (UniProt O96673); assay: Trypanosoma cruzi proteasome chymotrypsin-like activity (TcProtChymo) assay.; note: in the data most compounds retested in dose-response had high values; type: functional; conditions: 9.37 µM
T4 sequence (whole entry): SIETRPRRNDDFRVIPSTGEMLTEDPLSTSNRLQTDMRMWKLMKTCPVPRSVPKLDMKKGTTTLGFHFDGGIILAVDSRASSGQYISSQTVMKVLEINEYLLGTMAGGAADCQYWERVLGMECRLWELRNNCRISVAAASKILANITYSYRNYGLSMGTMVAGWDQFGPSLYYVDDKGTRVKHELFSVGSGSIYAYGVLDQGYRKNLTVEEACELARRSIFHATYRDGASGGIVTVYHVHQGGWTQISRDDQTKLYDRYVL

[9] = species: Homo sapiens; assay: To identify inhibition of the IFN signalling (Jak-Stat) pathway via expression of an eGFP reporter gene under the control of an IFN-stimulated response element (ISRE) containing MxA promoter.; type: functional; conditions: 30 µM
[10] = target: Shiga toxin 2 (Escherichia coli O157:H7) (UniProt P09385+P09386); assay: E. coli 0.157:H7 Shiga Toxin SOP - stx2 screening assay; type: functional; conditions: 30 µM
[11] = target: T5, Tyrosyl-tRNA synthetase, putative (Trypanosoma cruzi (strain CL Brener)) (UniProt Q4DSP6); assay: Trypanosoma cruzi tyrosyl tRNA synthetase (TcYRS) _High Tyrosine SOP; type: functional; conditions: 30 µM; note: in the data most compounds retested in dose-response had high values
T5 sequence (whole entry): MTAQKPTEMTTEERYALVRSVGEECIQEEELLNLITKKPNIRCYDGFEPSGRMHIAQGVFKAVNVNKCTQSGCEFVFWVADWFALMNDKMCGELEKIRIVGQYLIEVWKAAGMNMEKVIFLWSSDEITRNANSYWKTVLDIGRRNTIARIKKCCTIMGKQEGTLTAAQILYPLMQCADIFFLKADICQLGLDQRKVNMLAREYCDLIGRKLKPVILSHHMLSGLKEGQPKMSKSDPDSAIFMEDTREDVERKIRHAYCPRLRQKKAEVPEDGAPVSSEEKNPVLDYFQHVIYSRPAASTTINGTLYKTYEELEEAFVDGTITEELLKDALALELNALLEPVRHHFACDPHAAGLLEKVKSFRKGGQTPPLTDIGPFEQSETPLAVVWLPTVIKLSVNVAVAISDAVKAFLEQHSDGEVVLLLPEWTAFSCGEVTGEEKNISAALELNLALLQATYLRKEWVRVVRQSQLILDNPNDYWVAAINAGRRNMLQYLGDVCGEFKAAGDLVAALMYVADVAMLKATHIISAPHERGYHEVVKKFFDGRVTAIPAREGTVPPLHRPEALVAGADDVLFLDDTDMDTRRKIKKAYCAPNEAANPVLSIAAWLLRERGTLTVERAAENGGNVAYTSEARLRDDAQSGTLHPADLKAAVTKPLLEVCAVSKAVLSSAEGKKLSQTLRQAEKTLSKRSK

[12] = target: T5, Tyrosyl-tRNA synthetase, putative (Trypanosoma cruzi (strain CL Brener)); assay: Trypanosoma cruzi tyrosyl tRNA synthetase (TcYRS) SOP; type: functional; conditions: 30 µM
[13] = target: Chromo domain-containing protein 1 (Saccharomyces cerevisiae (strain ATCC 204508 / S288c) (Baker's yeast)) (UniProt P32657); assay: ScCHD-1 Enzyme Inhibition Assay; type: functional; conditions: 30 µM; note: in the data most compounds retested in dose-response had high values
Sequence of Chromo domain-containing protein 1 (Saccharomyces cerevisiae (strain ATCC 204508 / S288c) (Baker's yeast)) (P32657 whole entry, the tested form may be a part): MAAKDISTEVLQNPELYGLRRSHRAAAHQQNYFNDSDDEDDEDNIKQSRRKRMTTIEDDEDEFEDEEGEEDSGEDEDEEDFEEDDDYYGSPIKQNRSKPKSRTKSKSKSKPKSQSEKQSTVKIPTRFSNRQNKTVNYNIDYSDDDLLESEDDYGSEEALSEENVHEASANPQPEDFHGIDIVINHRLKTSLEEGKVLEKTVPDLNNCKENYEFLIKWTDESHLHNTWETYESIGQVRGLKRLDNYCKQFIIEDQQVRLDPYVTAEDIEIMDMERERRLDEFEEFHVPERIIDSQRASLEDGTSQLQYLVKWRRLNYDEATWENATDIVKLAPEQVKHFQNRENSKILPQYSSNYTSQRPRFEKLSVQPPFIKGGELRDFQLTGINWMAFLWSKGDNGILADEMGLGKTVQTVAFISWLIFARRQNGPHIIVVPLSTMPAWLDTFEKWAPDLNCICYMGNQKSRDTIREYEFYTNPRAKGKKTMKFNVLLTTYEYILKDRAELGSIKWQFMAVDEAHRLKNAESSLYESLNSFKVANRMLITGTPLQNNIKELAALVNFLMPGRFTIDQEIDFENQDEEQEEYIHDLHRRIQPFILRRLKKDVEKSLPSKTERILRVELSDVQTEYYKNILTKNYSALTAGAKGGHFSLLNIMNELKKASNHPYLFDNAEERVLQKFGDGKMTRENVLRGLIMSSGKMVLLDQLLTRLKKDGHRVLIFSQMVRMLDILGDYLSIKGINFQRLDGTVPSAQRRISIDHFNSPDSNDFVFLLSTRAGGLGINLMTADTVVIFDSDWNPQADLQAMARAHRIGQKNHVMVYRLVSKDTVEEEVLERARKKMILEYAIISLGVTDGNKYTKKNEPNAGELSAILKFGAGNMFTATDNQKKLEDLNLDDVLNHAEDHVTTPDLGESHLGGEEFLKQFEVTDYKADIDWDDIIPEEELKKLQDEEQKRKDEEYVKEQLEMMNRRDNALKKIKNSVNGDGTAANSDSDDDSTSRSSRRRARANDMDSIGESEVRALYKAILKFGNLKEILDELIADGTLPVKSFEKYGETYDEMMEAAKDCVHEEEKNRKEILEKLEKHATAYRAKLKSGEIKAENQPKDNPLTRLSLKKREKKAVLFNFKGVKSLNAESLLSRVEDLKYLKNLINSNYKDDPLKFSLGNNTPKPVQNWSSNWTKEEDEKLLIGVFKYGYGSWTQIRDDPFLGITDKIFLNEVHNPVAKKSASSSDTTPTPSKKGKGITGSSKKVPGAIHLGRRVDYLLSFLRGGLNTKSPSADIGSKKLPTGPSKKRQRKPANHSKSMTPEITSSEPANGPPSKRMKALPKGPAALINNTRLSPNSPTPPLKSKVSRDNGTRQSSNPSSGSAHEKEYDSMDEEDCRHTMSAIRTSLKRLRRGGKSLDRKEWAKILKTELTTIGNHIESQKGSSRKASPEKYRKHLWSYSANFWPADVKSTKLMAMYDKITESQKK

| Structure (SMILES) | Percent Effect [1] | Percent Effect [2] | Percent Effect [3] | Percent Effect [4] | Percent Effect [5] | Percent Effect [6] | Percent Effect [7] | Percent Effect [8] | Percent Effect [9] | Percent Effect [10] | Percent Effect [11] | Percent Effect [12] | Percent Effect [13] |
| --- | --- | --- | --- | --- | --- | --- | --- | --- | --- | --- | --- | --- | --- |
| COc1cc(OC)c(C2SCC(=O)Nc3n[nH]cc32)cc1OC (configuration not stated) | -4.64% | 5.26% | 10.6% | 15.2% | 0.428% | -0.682% | -7.1% | 9.11% | 20.6% | 10.6% | 2.13% | 2.6% | -1.49% |
| COc1cc(CNC(C)Cn2cccn2)cc(OC)c1OC (configuration not stated) | 0.206% | 18.2% | -3.28% | 0.589% | -6.87% | -7.3% | 4.98% | 2.87% | 29.8% | -15.9% | 7.77% | 14.6% | -9.78% |
| O=C(NC[C@]12COC[C@H]1CN(Cc1ccncc1)C2)c1ccco1 | -2.11% | 13.3% | -0.368% | 7.09% | 2.99% | -2.17% | 4.43% | 12.8% | 7.74% | -4.6% | 10.6% | 21.8% | -2.5% |
| O=C(CN1CCN(C(=O)Cc2ccc3c(c2)OCCO3)CC1)NC1CC1 | -0.996% | 18.2% | 3.1% | 0.741% | 0.674% | 2.06% | -2.13% | 11.8% | -0.0292% | -19.4% | 6.8% | 12.2% | -6.48% |
